Whole data set: some 59,000 sequences, median the read-out near -0.00055, cut for the lowest 2% near -2. Only a selection was taken, and the lowest values are over-represented in it overall.
Test: Identification of proteins required for the processing of the EWS-FLI1 nascent transcript;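 further: robust z of luciferase light less the median z of siRNAs with the same seed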
Details: TC32 Ewing sarcoma NR0B1-luc vs CMV-luc (EWS-FLI1 target promoter against control promoter), 48 h; screened at 20 nM (by protocol)
Description: Ewing sarcoma (ES) cells depend on the EWS-FLI1 fusion transcription factor for cell survival. Using an assay of EWS-FLI1 activity and genome-wide siRNA screening we have identified proteins required for the processing of the EWS-FLI1 nascent transcript. Parallel genome-wide siRNA-mediated RNAi screens were conducted in Ewing sarcoma TC32 cell lines expressing a luciferase (luc) reporter protein driven by either the promoter of the EWS-FLI1 target gene NR0B1 (TC32-NR0B1-luc) or the CMV promoter (TC32-CMV-luc). Luciferase activity was assessed 48 hours post siRNA-transfection.
Twenty microl of serum-free media containing Lipofectamine RNAiMax (0.05 microl) was added to wells containing siRNA (0.8 pmol). Lipid and siRNA were allowed to complex for 45 min at ambient temperature before addition of 600 cells in RPMI-1640, 20% FBS to yield final transfection mixtures containing 20 nM siRNA in RPMI-1640, 10% FBS. Luciferase expression was measured using OneGlo (Promega, Madison, WI). The genome-wide screening campaign was conducted using Ambion's human genome library version 4.1 (Ambion, Austin TX). This library targets approximately 21000 human genes, three siRNAs per gene. Each siRNA is arrayed in an individual well of a 384-well plate. Parallel transfections were conducted in TC32-NR0B1-luc and TC32-CMV-luc cell lines and luciferase expression (OneGlo, Promega) was assayed 48 h later on a PerkinElmer Envision 2104 Multilabel plate reader (PerkinElmer, Waltham, MA). Qiagen's AllStars Negative control was incorporated on all screening plates for normalization (16 wells per plate). Qiagen, Germantown, MDsiGL4 was incorporated as a positive transfection control (16 wells per plate) on all plates. […] The raw luciferase data for the NR0B1- and CMV-luc screens were normalized and z-score-MAD transformed using standard methods (Chung et al., 2008). The miRNA-like seed sequence of every siRNA was determined and the median z-score for all siRNA sequences with the same seed sequence was calculated. This z-score was subtracted from the z-score associated with each siRNA with that seed sequence to generate a seed-adjusted z-score value (Z) that was used when the results for the three siRNAs corresponding to each gene were compared (Marine et al., 2012)

Sequence | seed-corrected z-score
AUCUUUAUCAUUGGGCAGG against SCAF1 | -0.941
UAAGUAACCCAAGUAUUGC against C2orf69 | 0.361
UAAGCAGUAGAGUUAGUUC against LINC01249 | 0.231
UCUUAUUGAAAAUCUCAGC against NR1H4 | 0.518
UUAAACUUCACGUUGUCCU against RPL38 | -2.01
UGAGAUUUGAUGAUUCUGC against OR7E24 | 0.344
UAUAUCACCAUAUAAUCAC against ADRA2B | -0.259
UGUACAAGAAGUCAUAAGC against DSE | -0.289
UUGGGUAAAAUGUCCACUC against SPATS1 | -2.28
UCUGAGAUAACAGUUCCUG against LOC644681 | -0.647
AUGGUUGCGGUAGAAGACG against PHYHIP | 0.484
AAUACAAUAGCAUAUACUC against RBBP9 | 0.306
UUCUCCAUCAUGCGAAUGG against FEN1 | 0.188
UUUCGUAACCCUUCUGGGC against GNPTAB | 0.263
ACAUCUGUCAGGGUCAUCG against NOD1 | -0.0205
UGAUGAUUAUCUUUGAAUG against IGFBP3 | 0.761
UUCUUUUCCACCUCCAUAG against HDGF | -12.4
UUGGUUUAAAGUUAAGUUG against C5orf63 | -2.45
UAAGUGGAAAUCCUCGGGC against WBP2NL | 1.46
UUUCAGCUAAUGCAUUUUG against VIP | -3.11
UGAUGUUUCGCAGGCACCG against CRHR1 | 0.0226
UAAUUGAGGGAGCAAAGGC against FAM53A | -0.541
UUGUUGGACAGUUGAAUCG against SEC62 | 0.834

Sequence | seed-corrected z-score
UUCCGGAACAUGAAGUGCC against DYRK1B | -0.257
UCGGAGAUCAGGCUAGUGG against TMEM82 | -2.03
AACUAGAAUAAAGAAGAUG against SLC6A9 | 0.0838
UAAAUGACAUGCAGGAUUG against C17orf102 | -0.0252
AUUGAUAUAAGGAUCAACA against OR5K1 | 0.45
AAGAAUUCCAUACAUCUUC against ACKR1 | -0.0448
UCAUAGGACCAGUCAAUGC against CPA2 | 0.13
UCUGGUGUACAAGUAGUCC against FICD | 0.433
UUUGCUAGAAGCCUUCUUG against DOK6 | -0.847
AAUUUGACCUCAUCCAUUU against FAM47C | -0.798
AUAAGGAUUACUAGUUUUG against CDK8 | 0.165
UUACUUGUACCCGCUGUUC against RLTPR | -0.488
AAAGCGACACCUGUCAGUC against IKBKAP | -0.0431
UGUUCUUUAAGCCUUUCCA against BLOC1S5 | -0.0488
UGUAUUAUGACCUUCGCUC against MORC4 | -0.441
UUCUCACUCAUGUUGCCUC against ZNF768 | 0.198
UCCUUUAACGGGAUCUUGU against PI3 | 0.267
UCCGUUUUUGAGAAACUUG against PNLDC1 | -0.423
UUGAGUAAGAACUUUAUCC against SMAD1 | -2.45
AUCUGUACAAAUCUCUUUG against ZNF140 | -0.593
UAAGAACAUAGUACAGCUC against LDB1 | -0.519
UACAGUAAUAGUGAGGCAG against GYPB | 2.32
UAACUUCAAACCGAUUUCU against TRMU | -0.389

Sequence | seed-corrected z-score
UAACUCGAAAGUGAACUUC against MYOZ3 | 0.0654
UAGCUGUCGAACACCCAGG against PDDC1 | 1.63
AAGGUGGUAGGCACUUUGG against MAVS | -2.67
AAAAGAACCUCCAACAAUC against COX16 | -2
AUUCGAACAACAUUUCUUC against ANOS1 | -0.592
UGUUAAGUAGAAAAUAACC against CD83 | 0.552
UUGGUUAACUGGUCAAUCC against SLC40A1 | -0.655
ACAGUUAUUCUGUCCAUCG against LDLRAD3 | -6.33
UAUCAACUCAGUCCUCAGC against HPS6 | 0.543
UGUUUCGUAAACAUUCACC against FUT10 | -0.285
UAUCUUCACUGAAUUGACC against ARL8B | 0.269
UAGGUUGGAGAAUUGUUCC against T | -0.372
ACAGUGGAAACCUCACUUC against FOXP3 | 0.0552
UCUGUUUUCAGGUCUUCCA against PMM1 | 0.485
UUAAUCACCUUGUCGUUGC against ALDH3A1 | -0.669
UCUGGAUUAACGGUGGUCU against NOVA1 | -3.04
UGUAGCAUGACCGUCUUCC against LINC00239 | -0.84
UUCUUUCAAAUUUCGGUUG against SOX13 | 0.262
AAUGUUGUGAUUAAGUAAG against DFNB59 | -2.62
UAAAGAUGCAGAUAAUAAC against NMUR1 | 0.231
UCGAUUAAAACCGCGAUCG against PPP2R1B | -0.365
UCCUGCUACAUUUACAUCG against FERMT1 | -3.31
AAACGUACCUUGUCAUUCC against TXK | -0.645

Sequence | seed-corrected z-score
AACGGUAUUGAUGACAGCC against TMLHE | -0.307
AUAGAAUCUAGGGAAAUAG against HBD | 1.15
UCUGUCGAUAGUCUUCUCG against STIP1 | 0.345
UUAGCUGCGUCAGAUAUCG against RPS6KA2 | -2.67
UCCCUUUUAAGCAACCUAC against APOC3 | -0.83
UCUUGCUCUAGUGUCCUGG against DNAJC17 | -2.46
UAUGCGUUUUGGAGAUUCC against PARP8 | -0.784
UUCUGAACCUUCGCAGUGC against PPP1R3B | 0.0534
AAAGCCCAAAUAUAGUUCC against NEUROD4 | 0.947
UAUCUAGUGCAGUAUAUCG against COPS2 | 0.174
UGAUAUAUAACUUAGAUGG against VWA9 | -12.6
UUGUCUCUCACUCAGAUUG against HOXB9 | 0.619
AAGCUUCUCAUUAAUGCCC against CYB561A3 | -1.26
UGCUGGGUCAGAUGUCUCC against ARHGAP9 | 0.0212
UUUCGGCACUGCAAAGUCG against ATP10A | 0.235
UAGGUCAUAACAGAAUGCU against FLNC | -0.156
UUAAUGAUAGAGACUAGGA against LTC4S | -0.727
AAUAAAGACGGAUUUAUUC against HTATIP2 | 0.204
AGUAGAUACAGCUUCUUUC against CCDC50 | -0.915
UCUCUUGCUUGGAGGAAGC against ZNF174 | 0.443
UGCUGCAUGACAUCCACCC against SORBS3 | 0.835
UUUUCCACAACCGUAGUCA against GOLGA8G | 0.524
AGUGGAGUUAGAUAGUUGG against KDM6A | -4.37

Sequence | seed-corrected z-score
UCUUACAUAGGUAAUUGCC against AGTR1 | -0.402
UUAGGGUCCCUCAUCUUCA against LOXL4 | 0.627
UUGCGAAUGAGGUUGUAGG against PIK3C2B | -0.721
UUCUUCAUCAGAUGGUUCC against SF3B2 | -3.21
UCUACAUCAAUAACAGAGG against C5orf28 | 0.545
UAAACAGUGAUUGCACCAC against ZNF497 | -1.22
AAAACGAUCAAAAUCUGUC against RPL14 | -2.5
AAGGUAGGCAAAAUUAUCC against GALNT16 | 1.35
UCGCUUUCCUCCAGGGUAC against GNRH2 | -0.382
UUUCUUCCCAGGUGUCUUG against PTHLH | -2.12
UUUCCGAUAGAUUGACUGC against SMPX | 0.0624
UUCUUGUACUGCACCAUCU against PHLDA1 | 2.51
UAUGCUUUCAAAAGAGUCC against ETS1 | -1.16
UUUAUCGAAAGCAAAAUUG against MTPAP | 0.577
UUUGCUGGUAUUCUUCACC against ACYP2 | 0.0336
UCGCUGACUCCAGAUAUGC against AP1G2 | -0.0794
UGUUAGCUCAGUCACGUAG against GBP7 | 0.141
AAUGAGGCAGGCAUGUUGG against PNMT | 1.18
UCCUGCUUCAUAUCUUCUG against C19orf66 | -3.54
AUGGUAGUAAUCGCGGGCG against HSPA12B | -2.44
UCUUCAGCCGCAUCGAUCU against TNNI2 | 0.556
AAAGUGGACACCAUAGACC against HGD | 0.0682
UUUAUUUAGACUUAUGAUC against PTH | -2.27

Sequence | seed-corrected z-score
UCAAGUAAACUAGUCGUUU against VKORC1L1 | -0.26
AUUCUCACCAUAAAGAGCA against LOC729722 | -2.33
UGUUAGGUAAGGCUAGGUC against UTS2B | 0.63
UGACUGGAUAUAUCCACUG against RAB20 | 0.37
UACGUUAAAAGGCAGGACA against CDKN2A | -0.998
UUUGAUAUGAUGUUCCACC against DDX50 | -0.378
AUAUCUACGAUCUAUAUCU against LOC645553 | 0.695
UGGCGCUUGAUUGGAACUC against UNC5B-AS1 | -0.56
UCUGUUAAUGCUAUUCUCC against C2orf61 | 0.146
ACAGGGACAAUGUAGGAAG against PRSS47 | -2.17
ACAGAUAUCACAGGUAACC against MCU | 0.266
UGCUGGAUCAGGGAGAUAG against TRPM2 | -2.19
AAUUCGCAAAGAAUGAUGC against CNN1 | 0.159
UCUCGAAUGAGAAUGCUCC against CSTF3 | -0.0852
UGUAGUCACUUUCACAUUC against CCR2 | -2.02
AAUAUUGUAAGAAGAAGGG against NT5C3B | 0.882
UUCGUGUAGGGUGUGUAGC against OSGIN1 | 0.000927
UUAUAAAUCCCUUUCACCG against CASP9 | -0.324
